# Test results reported in publication PMC5540273 (PLoS ONE, 2017).
# Several values for one entry are separate records, joined by “and”; a condition that tells them apart may be missing. Equal entries are not always repeated. Where two headings read alike, the source gives them in different places.
# Tests used:
# TAOK2 = conditions: concentration: 1 μM, replicates: in singlicate; n = 1
# TAOK3 = conditions: concentration: 1 μM, replicates: in singlicate, n = 1
# TBK1 = conditions: concentration: 1 μM, replicates: in singlicate, n = 1
# TEC = conditions: concentration: 1 μM, replicates: in singlicate, n = 1
# TESK1 = conditions: concentration: 1 μM, replicates: in singlicate, n = 1
# TGFBR1 = conditions: concentration: 1 μM, replicates: in singlicate, n = 1
# TGFBR2 = conditions: concentration: 1 μM, replicates: in singlicate, n = 1
# TIE1 = conditions: concentration: 1 μM, replicates: in singlicate, n = 1
# TIE2 = system: T1, TIE2; conditions: concentration: 1 μM, replicates: in singlicate, n = 1
# T1 construct: gene TEK
# TLK1 = conditions: concentration: 1 μM, replicates: in singlicate, n = 1
# 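Further: KINOMEscan kinase panel screen.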
SMILES,%Inh (TAOK2) [%],%Inh (TAOK3) [%],%Inh (TBK1) [%],%Inh (TEC) [%],%Inh (TESK1) [%],%Inh (TGFBR1) [%],%Inh (TGFBR2) [%],%Inh (TIE1) [%],%Inh (TIE2) [%],%Inh (TLK1) [%],%Inh (TAOK3; 1 µM),%Inh (TBK1; 1 µM),%Inh (TEC; 1 µM),%Inh (TESK1; 1 µM),%Inh (TGFBR1; 1 µM),%Inh (TGFBR2; 1 µM),%Inh (TIE1; 1 µM),%Inh (TIE2; 1 µM),%Inh (TLK1; 1 µM)
Nc1nccc(-c2c(-c3ccc(F)cc3)ncn2C2CCN(CC(F)(F)F)CC2)n1 [SB-236560],0,0,0,8,0,32,6,25,0,11,,,,,,,,,
Cc1cn2c(=O)cc(N3CCOCC3)nc2n1Cc1cccc(Cl)c1Cl [GSK2334006],0,0,0,12,17,15,0,50,19,17,,,,,,,,,
NS(=O)(=O)c1cccc(-c2ccc3nccc(-c4cccc(S(N)(=O)=O)c4)c3c2)c1 [GW867253],31,6,15,0,7,0,0,5,0,3,,,,,,,,,
Cc1nnc(-c2ccc(C)c(-c3ccc(C(=O)Nc4ccc(NS(C)(=O)=O)cc4)cc3)c2)o1 [GW702865],0,0,10,0,11,0,0,0,0,0,,,,,,,,,
Cc1ccc(NC(=O)c2ccnc(N3CCN(C)CC3)c2)cc1-c1ccc(C(=O)NCC2CC2)cc1 [GW775604],13,0,13,0,0,25,0,2,0,0,,,,,,,,,
O=c1cc(N2CCOCC2)nc2n(Cc3cccc(Cl)c3Cl)c(C3CC3)nn12 [GSK2358994],0,0,26,13,14,0,10,0,0,25,,,,,,,,,
Nc1nc(-c2ccc3c(N)n[nH]c3c2)cc(N2CCCC2)n1 [GSK2227430],0,0,18,0,2,0,0,0,0,3,,,,,,,,,
CC(C)Oc1ccc2c(-c3ccnc(Nc4ccc(N5CCN(C)CC5)cc4)n3)cnn2n1 [GW696155],79,70,97.9,0,12,29,35,80,0,95.3,,,,,,,,,
NCC(NC(=O)c1cc(-c2cn[nH]c2)c(-c2ccnc3[nH]ccc23)s1)c1ccccc1.O=C(O)C(F)(F)F.O=C(O)C(F)(F)F (centres unmarked) [GSK1325775],40,40,20,1,18,4,0,6,0,5,,,,,,,,,
CC(C)(C)n1cnc2c(N)ncnc21 [SKF-97359],0,0,19,0,0,30,0,0,17,67,,,,,,,,,
O=c1cc(N2CCOCC2)nc2n(Cc3cccc(C(F)(F)F)c3)ccn12 [GSK2297543],0,0,24,0,18,0,0,0,0,12,,,,,,,,,
Fc1ccc(-c2ncn(CCCN3CCOCC3)c2-c2cccnc2)cc1 [SB-211743],34,0,43,9,5,26,12,9,0,0,,,,,,,,,
O=c1cc(N2CCOCC2)nc2n(Cc3cccc4ccccc34)ccn12 [GSK2333389],0,0,0,0,0,17,1,11,0,0,,,,,,,,,
CC(C)(CN)c1nc(-c2ccc(Cl)c(O)c2)c(-c2ccncc2)[nH]1.O=C(O)C(F)(F)F [SB-477794],0,,,,,,,,,,6% and 0%,0% and 5%,13% and 0%,100% and 56%,98.8% and 96.2%,99.2% and 99.6%,1% and 0%,3% and 22%,20% and 11%
O=C(NCCNc1ccnc(Nc2ccc(F)cc2)n1)c1cc2ccccc2s1 [GSK1379874],0,0,17,8,97.2,7,0,0,0,0,,,,,,,,,
NS(=O)(=O)c1cccc(-c2ccc3ncc(N4CCOCC4)nc3c2)c1 [GSK1535721],0,4,17,18,0,6,0,0,0,9,,,,,,,,,
COc1ccc(COc2cc(-n3cnc4ccccc43)sc2C(N)=O)cc1 [GSK1024304],0,0,0,12,20,0,0,11,0,0,,,,,,,,,
CN1c2ccc(CNc3ccc(F)cc3)cc2-c2c(cnn2C)S1(=O)=O,23,0,0,0,0,0,0,0,0,16,,,,,,,,,
CC(=O)Nc1ccc(COc2ccc(Nc3ccnc4cc(-c5ccccn5)ccc34)cc2)cc1.Cl [GW440148],0,0,21,0,9,8,28,26,6,38,,,,,,,,,
COc1cc2ncn(-c3cc(OCc4sccc4Cl)c(C(N)=O)s3)c2cc1OC [GSK448459],0,0,15,5,0,11,0,36,0,0,,,,,,,,,
